D1 agonist: activates the human D1 dopamine receptor; HEK293 T-REx D1 cells, calcium flux, agonist mode; activation, % at 2 µM; 1% of 360,000 active; AID 504660
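Agonism was scored from calcium flux recorded over 180 s (1 read/s) after pintool compound addition, following a 10-cycle baseline. Cells were inducible force-coupled HEK293 TREx D1, plated overnight at 30 C and loaded with no-wash calcium dye.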
TRHR enhancer: TRH receptor (human) allosteric enhancement; P34981; TRHR cells, fluo-8 calcium fluorescence, EC20 TRH enhancement; enhancement, % at 2 µM; 0.66% of 360,000 active; AID 493056; in the data active = enhancement above about 30%
Target sequence (P34981 whole entry, looked up): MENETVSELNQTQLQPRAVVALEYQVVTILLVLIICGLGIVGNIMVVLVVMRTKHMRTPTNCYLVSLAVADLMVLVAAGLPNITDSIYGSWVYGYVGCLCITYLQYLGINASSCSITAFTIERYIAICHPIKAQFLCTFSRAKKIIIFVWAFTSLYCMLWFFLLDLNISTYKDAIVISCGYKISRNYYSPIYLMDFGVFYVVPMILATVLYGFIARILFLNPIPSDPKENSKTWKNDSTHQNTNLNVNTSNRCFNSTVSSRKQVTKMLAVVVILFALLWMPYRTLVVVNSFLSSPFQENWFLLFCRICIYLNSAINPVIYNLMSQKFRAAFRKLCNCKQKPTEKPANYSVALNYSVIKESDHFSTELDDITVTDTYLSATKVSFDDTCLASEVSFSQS
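TRHR-expressing cells loaded with fluo-8 calcium dye were read kinetically (ex 480/em 530) during compound addition, then stimulated with an EC20 of TRH (10 nM final). Enhancement of the Gq-mediated intracellular calcium response was scored.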
D1 antagonist: antagonists of human D1 dopamine receptor; P21728; HEK293 TREx D1 cells, calcium flux, dopamine EC80; hits give low values; activity change, negative = inhibition, % at 10 µM; 3.2% of 360,000 active; AID 504652; in the data active = activity change below about -30%
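Compound effects on dopamine-evoked calcium signalling were measured in tetracycline-induced HEK293 Trex D1 cells. Dopamine at EC80 followed a 180 s compound pre-read, and fluorescence was tracked kinetically for 180 s more.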
D1 PAM: human D1 dopamine receptor positive modulation | HEK293 TREx D1 cells, calcium flux, dopamine EC20 potentiation | potentiation, % at 10 µM | 0.036% of 360,000 active; in the data active = potentiation above about 30%
TRHR ag: activates the human TRH receptor | P34981 | TRHR cells, calcium flux fluo-8, FDSS agonist mode | activation, % at 2 µM | 0.18% of 360,000 active | AID 493084
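Fluo-8-loaded TRHR cells; 10 s baseline, compound added, kinetic Ca2+ fluorescence read 1/s, agonist mode.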
Numbers stand for hits; 0 = inactive; - = no result given. A selection: hits, their analogues and other compounds. The true share with any hit is near 4.6%. Rule as the data show it, unless noted: active = activation above about 30%; inactive = the rest.

SMILES	D1 agonist	TRHR enhancer	D1 antagonist	D1 PAM	TRHR ag
COc1ccc(C(=O)Nc2ccc(C(=O)Nc3cccc(C)c3)cc2)cc1	0	0	-31	0	0
COc1ccc(/C=C2\N=C3CCCCCN3C2=O)cc1OC	0	0	0	0	0
CCCCCCOc1ccc(NC(=O)CC2C(=O)N(CC)C(=S)N2Cc2ccco2)cc1 (stereo unspecified)	0	0	-40.3	0	0
COc1cc2cc(C)c3nnc(SCC(N)=O)n3c2cc1OC	0	0	0	0	0
O=C(CCn1c(=O)c2ccccc2n(Cc2cccc([N+](=O)[O-])c2)c1=O)N1CCc2ccccc2C1	0	0	0	0	0
COc1ccc(N2CCCC2)c(NC(=O)c2ccc([N+](=O)[O-])o2)c1	0	0	-36	0	0
COC(=O)c1ccc(N2CCOCC2)c(NC(=O)c2ccc3c(c2)OCO3)c1	0	0	0	0	0
CCN1CCN(Cc2c(O)ccc3c2O/C(=C\C=C\c2ccccc2)C3=O)CC1	0	0	0	0	0
CCN1CCN(c2ncc3c(n2)CCN(Cc2cc(F)cc(F)c2)C3)CC1	0	0	0	0	0
COc1ccc(S(=O)(=O)N2CCN(Cc3cc(OC)c(O)c(OC)c3)CC2)cc1	0	0	0	0	0
CSc1ccc(C2C(C(=O)c3ccco3)=C(O)C(=O)N2c2nnc(SC)s2)cc1 (stereo unspecified)	31	0	0	0	0
CCC(Cc1ccccc1)NC(=O)c1cccc(Nc2nc3ccccc3nc2-n2nc(C)cc2C)c1 (stereo unspecified)	0	0	0	0	0
O=C(Nc1ccc(Cl)cc1)Nc1ccc(S(=O)(=O)Nc2ncccn2)cc1	0	0	-60	0	0
O=C1NC(=Nc2ccccc2)/C(=C/c2ccco2)S1	0	0	-37	0	0
COc1ccc(/C=C/C(=O)Nc2ccc(-c3nnc4n3CCCCC4)cc2)c(OC)c1	0	35	0	0	0
Cc1ccccc1NC(=O)c1sc2nc(-c3ccncc3)ccc2c1N	48	0	0	0	0
CC1(C)C(C=C(Cl)Cl)C1C(=O)Nc1ccc([N+](=O)[O-])cc1 (stereo unspecified)	0	0	-31	0	0
Cc1ccc(-n2c(C)nn(-c3ncc(C(F)(F)F)cc3Cl)c2=O)cc1	0	0	-47	0	0
CCOC(=O)c1ccc(NC(=S)N2CCSC2c2ccc(Cl)cc2)cc1 (stereo unspecified)	30.6	0	0	0	0
COc1ccc(C2C(C(C)=O)=C(C)Nc3ncnn32)cc1[N+](=O)[O-] (stereo unspecified)	0	0	0	0	0
Cc1cc(C)c(NC(=O)CCn2c(=O)c3cccn3c3ccccc32)c(C)c1	0	0	-49	0	0
c1ccc2c(c1)OCCOCCOCCOCCOc1ccccc1OCCOCCOCCO2	0	0	-32	0	0
COc1ccc(C(C)NC(=O)c2ccccc2)cc1 (stereo unspecified)	0	0	0	0	0
Cc1ccc(NC(=O)CN(C)C(=O)/C=C/c2cccc(F)c2)cc1	0	0	0	0	0
COc1ccc(CC(=O)N/N=C(\C)c2cccnc2)cc1	0	0	0	0	0
SMILES	D1 agonist	TRHR enhancer	D1 antagonist	D1 PAM	TRHR ag
CC(=O)Oc1ccc(C(=O)Nc2ccc(S(=O)(=O)N3CCOCC3)cc2)cc1	0	41	-90	0	0
CCn1c(NCc2ccco2)nc2ccccc21	0	0	0	0	0
COc1ccc(C2(C(N)=O)CCCCC2)cc1OC	0	0	0	0	0
COc1ccc(C2/C=C\CN(C(=O)C3CC3)[C@H](Cc3ccccc3)C(=O)N2Cc2ccc(F)cc2)cc1 (stereo partly specified)	0	0	0	0	0
O=c1oc2c(F)cc(F)cc2cc1S(=O)(=O)c1ccc(F)cc1	69	0	0	0	0
Cc1ccc(C(CC(=O)O)Nc2nc(N3CCOCC3)nc(N3CCOCC3)n2)cc1 (stereo unspecified)	0	0	0	0	0
CCOC(=O)C1=C(CN2CCC(C)CC2)NC(=O)NC1c1ccc(OC(C)C)cc1 (stereo unspecified)	0	0	0	0	0
CCn1c(=O)c2ccccc2n(Cc2cccc([N+](=O)[O-])c2)c1=O	0	0	0	0	0
CCCCCCCNC(=O)C1(CC2CC(c3cccc(Br)c3)=NO2)CCN(C(=O)OC(C)(C)C)CC1 (stereo unspecified)	0	0	0	0	0
NC(=O)CSCc1nc2ccccc2s1	0	37	0	0	0
COc1cc2ccccc2cc1C(=O)OCC(=O)NC1CCS(=O)(=O)C1 (stereo unspecified)	0	0	-33	0	0
CC(=O)c1ccc(NC(=O)C[n+]2ccccc2)cc1	0	0	-31	0	0
CC(C)n1cc(CN2CCCC(C(=O)Nc3cccc(-c4cc5ccccc5[nH]4)c3)C2)cn1 (stereo unspecified)	30	0	-31	0	0
CCOC(=O)c1c(C)[nH]c(C(=O)COC(=O)CCSc2ccccc2)c1C	0	0	0	0	0
COC(=O)c1cn(Cc2ccc(C(F)(F)F)cc2)cc(F)c1=O	0	0	-31	0	0
CCN(CC)S(=O)(=O)c1cc(C(=O)OCC(=O)Nc2cccc(S(=O)(=O)N(C)C)c2)ccc1F	0	0	-40	0	0
Cc1ccc(NCC(=O)N/N=C/c2ccc(-c3cccc(C(F)(F)F)c3)o2)cc1	0	0	0	0	0
CS(=O)(=O)N(CC(=O)NCCc1ccccc1)C1CCCCC1	0	40.4	-	0	0
COc1cccc(OCc2cc(C(=O)N(C)Cc3nc4ccccc4[nH]3)no2)c1	0	0	0	0	0
O=C(Nc1nnc(-c2ccncc2)o1)c1ccc2ccccc2c1	0	0	0	0	0
Cc1[nH]c2ccccc2c1-c1nc2ccccc2[nH]1	0	0	-77.0	0	0
CN(C)C(=O)c1ccc(NC(=O)c2cccc(S(=O)(=O)N3CCCCCC3)c2)cc1	0	0	0	0	0
Cc1cc(OCC(=O)Nc2ccc(S(=O)(=O)N3CCN(C)CC3)cc2)cc(C)c1Cl	0	0	-70	0	0
Cc1ccccc1Nc1c(-c2c[nH]c3ccccc23)nc2cccc(C)n12	33	0	0	0	0
Cc1nc(-c2ccccc2)sc1CCNS(=O)(=O)c1ccc(Br)cc1	0	0	0	0	0
SMILES	D1 agonist	TRHR enhancer	D1 antagonist	D1 PAM	TRHR ag
O=C(CCN1CCN(c2ccccc2)CC1)Nc1ccc(OCc2ccccc2)cc1	0	0	0	0	0
COc1ccccc1N1CCN(C(=O)CSc2nnnn2C2CC2)CC1	0	0	0	0	0
CN1CCN(C(=O)c2cc(Cl)ccc2NC(=O)c2ccc(Cl)cc2Cl)CC1	0	0	-31	0	0
CSc1ccc(CNCc2ccc3c(c2)OCO3)cc1	36	0	0	0	0
COC(=O)c1ccc(SCc2cnc(Cl)s2)cc1	0	0	0	0	0
CCCN(c1ccccc1F)S(=O)(=O)c1cc(-c2cc(C)no2)ccc1OC	0	0	-46.4	0	0
C=CCNc1nnc(SCC(=O)Nc2ccccc2OC)c2ccccc12	0	0	0	0	0
